{
  "source": "PubChem BioAssay AID720530",
  "about": "(The Scripps Research Institute Molecular Screening Center, 2013)",
  "note": "Screen size: about 1,000 compounds; about 260 (26%) were called active. The list is a sample of the results. Unmarked numbers belong to inactive results. No stated cut-off is given here; in the data, active means inhibition above about 21%; inactive means the rest.",
  "data": [
    {"biological_target": "E3 ubiquitin-protein ligase UHRF1 (Homo sapiens) (UniProt Q96T88)", "sequence (Q96T88 whole entry, looked up, the tested form may be a part)": "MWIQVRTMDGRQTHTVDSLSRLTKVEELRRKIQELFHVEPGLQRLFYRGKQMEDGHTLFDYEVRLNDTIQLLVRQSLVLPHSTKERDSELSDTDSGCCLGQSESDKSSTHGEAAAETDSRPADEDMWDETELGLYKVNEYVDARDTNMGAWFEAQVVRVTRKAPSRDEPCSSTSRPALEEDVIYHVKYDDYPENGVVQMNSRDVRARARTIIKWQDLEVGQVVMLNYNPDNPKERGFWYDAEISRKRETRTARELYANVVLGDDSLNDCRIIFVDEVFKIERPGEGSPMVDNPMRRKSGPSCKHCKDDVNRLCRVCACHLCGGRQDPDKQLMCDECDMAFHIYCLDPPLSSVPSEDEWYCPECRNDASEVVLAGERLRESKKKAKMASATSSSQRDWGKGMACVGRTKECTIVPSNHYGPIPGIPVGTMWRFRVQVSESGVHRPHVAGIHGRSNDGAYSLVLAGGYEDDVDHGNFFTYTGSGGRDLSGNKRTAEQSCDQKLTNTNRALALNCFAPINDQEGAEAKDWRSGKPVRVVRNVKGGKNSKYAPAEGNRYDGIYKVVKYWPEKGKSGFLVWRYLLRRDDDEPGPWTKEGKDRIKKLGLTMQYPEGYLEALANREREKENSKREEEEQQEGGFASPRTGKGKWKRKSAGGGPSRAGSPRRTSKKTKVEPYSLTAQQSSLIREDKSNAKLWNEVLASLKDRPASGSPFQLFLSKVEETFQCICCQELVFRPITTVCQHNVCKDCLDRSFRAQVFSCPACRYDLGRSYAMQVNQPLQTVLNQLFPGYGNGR", "assay": "blockers of UHRF1 binding to methyl-oligo – biochemical, TR-FRET, human UHRF1, counter-screen for MBD2 inhibitor project (AID 720530);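 further: UHRF1 SRA domain binding a labeled hemimethylated CpG hairpin DNA; 0% = vehicle only and 100% = reference inhibitor with vehicle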", "settings": "UHRF1 binding to methylated oligonucleotide, at 4.4 µM, active compounds read high", "values": [
      {"smiles": "CN(C(=O)COC(=O)c1cc(-c2ccco2)nc2ccccc12)C1CCS(=O)(=O)C1", "note": "(stereo not given)", "inhibition": "35.3% (active)"},
      {"smiles": "CCOC(=O)c1sc(NC(=O)CCN2CCOCC2)c(C(=O)OCC)c1C", "inhibition": "-14.4%"},
      {"smiles": "CCOc1ccc(S(=O)(=O)N2CCC(c3ccccc3)CC2)cc1C(=O)O", "inhibition": "0.13%"},
      {"smiles": "Nc1ccccc1C(=O)NC1CCCCNC1=O", "note": "(stereo not given)", "inhibition": "4.32%"},
      {"smiles": "O=C(c1n[nH]c2c1CCC2)N1CCCC(Nc2cccc(F)c2)C1", "note": "(stereo not given)", "inhibition": "6.16%"},
      {"smiles": "Cc1ccccc1NC(=O)CN1C(=O)N/C(=C\\c2cccn2-c2cccc(C(=O)O)c2)C1=O", "inhibition": "56.5% (active)"},
      {"smiles": "CO/N=C(/CS(=O)(=O)c1ccc(Br)cc1)c1ccc(OC)cc1", "inhibition": "5.83%"},
      {"smiles": "C=CC1=C(C(=O)O)N2C(=O)[C@@H](NC(=O)/C(=N\\OCC(=O)O)c3csc(N)n3)[C@H]2SC1", "inhibition": "106% (active)"},
      {"smiles": "C=CCn1c(=S)[nH]c2scc(-c3ccco3)c2c1=O", "inhibition": "47.7% (active)"},
      {"smiles": "CCOc1ccc(NC(=O)c2cc(C)nc3ccccc23)cc1", "inhibition": "3.69%"},
      {"smiles": "COc1ccc(CNC(=O)c2c[nH]c3c(OC)cc(OC)cc3c2=O)cc1", "inhibition": "5.78%"},
      {"smiles": "COC(=O)c1cccc(NC(=O)c2cccc(N3C(=O)CCC3=O)c2)c1", "inhibition": "6.97%"},
      {"smiles": "CCN(CC)CCOc1ccc2c(c1)C(=NNC(=O)c1ccccn1)c1cc(OCCN(CC)CC)ccc1-2", "inhibition": "108% (active)"},
      {"smiles": "COC(=O)c1cn(C)c2ccc(S(=O)(=O)N3CC(C)CC(C)C3)cc2c1=O", "note": "(stereo not given)", "inhibition": "14.2%"},
      {"smiles": "COC(=O)c1ccc(CSc2nncn2N)cc1", "inhibition": "9.29%"},
      {"smiles": "Cc1cccc(NC(=O)C[C@H]2CC[C@H]3[C@@H](COc4ccc(NC(=O)Nc5ccccc5)cc4C(=O)N3C)O2)c1", "inhibition": "0.48%"},
      {"smiles": "c1ccc2cc3c(NCCN4CCOCC4)ccnc3cc2c1", "inhibition": "21.8% (active)"},
      {"smiles": "CCOc1cc(-c2noc(CCCC(=O)NC3CCCCC3)n2)ccc1OC", "inhibition": "4.27%"},
      {"smiles": "Cc1c(NS(=O)(=O)c2cc(C(=O)NCCc3ccc(F)cc3)cc(Cl)c2Cl)c(=O)n(-c2ccccc2)n1C", "inhibition": "3.95%"},
      {"smiles": "C=C1c2c(Cl)ccc(O)c2C(O)=C2C(=O)[C@]3(O)C(O)=C(C(N)=O)C(=O)[C@@H](N(C)C)[C@@H]3[C@@H](O)C12", "note": "(stereo not given in full)", "inhibition": "19.2%"},
      {"smiles": "Cc1ccc(C(=O)Nc2ccc3c(c2)OCO3)cc1S(=O)(=O)N1CCCCC1", "inhibition": "4.99%"},
      {"smiles": "COc1ccc(OCc2cc(C(=O)NCC3(C)COC3)no2)c(Cl)c1", "inhibition": "2.8%"},
      {"smiles": "CN(C)[C@@H]1C(=O)C(C(N)=O)=C(O)[C@@]2(O)C(=O)C3=C(O)c4c(O)ccc(Cl)c4[C@@H](O)[C@H]3C[C@@H]12", "inhibition": "12.2%"},
      {"smiles": "CC(C)Oc1ccc(C2NC(=O)NC2=O)cc1", "note": "(stereo not given)", "inhibition": "6.8%"},
      {"smiles": "COc1ccc2c(c1)c(=Cc1ccc(N(C)C)cc1)c1cc(-c3ccccc3)[n+](C)n12", "inhibition": "83.9% (active)"},
      {"smiles": "C=CCN1C(=O)c2ccc(C(=O)N3CCC(C(=O)OCC)CC3)cc2C1=O", "inhibition": "4.16%"},
      {"smiles": "COc1nc(N(C)C)nc(N2CC(=O)N(CCNS(=O)(=O)c3ccc(C)cc3)C2=N)n1", "inhibition": "6.8%"},
      {"smiles": "Cc1cccc(CN2CCN(C3CN(Cc4cn(Cc5cc(C)cc(C)c5)nn4)S(=O)(=O)C3)CC2)c1", "note": "(stereo not given)", "inhibition": "9.39%"},
      {"smiles": "COc1ccc(COC[C@H](CC(C)C)N2CCN(C(=O)c3cccc(C(F)(F)F)c3)CCC2=O)cc1", "inhibition": "8.9%"},
      {"smiles": "CC(C)c1nc(CNC(=O)CC2C(=O)NCCN2Cc2cccc(F)c2F)cs1", "note": "(stereo not given)", "inhibition": "9.89%"},
      {"smiles": "CCOc1ccc(N(CC(=O)NCCOc2ccccc2OC)S(=O)(=O)c2ccccc2)cc1", "inhibition": "11%"},
      {"smiles": "CCOc1cc(N2CCOCC2)c(OCC)cc1NC(=O)c1cc(C)nc2ccccc12", "inhibition": "7.08%"},
      {"smiles": "Cc1ccc(C)c(NC(=O)c2ccc(OC(=O)c3ccco3)cc2)c1", "inhibition": "8.96%"},
      {"smiles": "COC(=O)c1ccc2nc(C3CCCCC3)c(Cc3cccc(F)c3)n2c1", "inhibition": "5.68%"},
      {"smiles": "COc1ccc(-n2cc(-c3ccccc3)c3c(=S)nc[nH]c32)cc1", "inhibition": "-1.36%"},
      {"smiles": "Cc1cc(C)c2nc3nc(C)cc(C)c3c(N)c2c1", "inhibition": "46.3% (active)"},
      {"smiles": "CNC(=O)C[C@H]1C(=O)N(c2ccc(OC)cc2)C[C@@H]1Cc1ccccc1", "inhibition": "5.54%"},
      {"smiles": "COC(=O)c1c(NC(=O)c2ccc(S(=O)(=O)N3CCOCC3)cc2)sc2c1CCN(C(C)C)C2", "inhibition": "29.1% (active)"},
      {"smiles": "Cc1c(C=O)n(C)n(-c2ccccc2)c1=O", "inhibition": "0.66%"},
      {"smiles": "C=CCN(C(=O)[C@@H](CCCC)[C@@H](O)c1ccc(Cl)cc1)c1ccccc1", "inhibition": "6.35%"},
      {"smiles": "COc1ccc2[nH]c3c(C)c4cc[n+](C)cc4c(C)c3c2c1", "inhibition": "94.4% (active)"},
      {"smiles": "O=c1ccc2c(-c3ccccc3S(=O)(=O)O)c3ccc(O)c(O)c3oc-2c1O", "inhibition": "73.8% (active)"},
      {"smiles": "CCOc1ccc(-n2c(SCC(=O)Nc3ccc(OC)cc3)nc3sc4c(c3c2=O)CCN(C)C4)cc1", "inhibition": "6.75%"},
      {"smiles": "COc1ccccc1C(=O)NNC(=O)CCN1C(=O)/C(=C\\c2ccccc2)SC1=S", "inhibition": "7.6%"},
      {"smiles": "CCOC(=O)c1ccc(-n2c(CCC(=O)O)ccc2-c2ccccc2)cc1", "inhibition": "7.24%"},
      {"smiles": "O=C(CC1CCCCC1)Nc1c2c(nn1-c1ccc(F)cc1)CS(=O)(=O)C2", "inhibition": "5.19%"},
      {"smiles": "CC(=O)c1ccccc1NC(=O)COC(=O)C1COc2ccccc2O1", "note": "(stereo not given)", "inhibition": "2.18%"},
      {"smiles": "CCOC(=O)CCP(=O)(O)C(O)(c1ccccc1)c1ccccc1", "inhibition": "4.07%"},
      {"smiles": "Brc1ccc(-c2n(-c3ccccn3)c3ccccc3[n+]2-c2ccccn2)cc1", "inhibition": "22.7% (active)"},
      {"smiles": "Cc1ccc(Cc2cnc(N)s2)o1", "inhibition": "7.64%"},
      {"smiles": "COC(=O)[C@]12C[C@H](CC(=O)NCCC(C)C)C(=O)N(CCc3ccc(OC)c(OC)c3)C1=C[C@H](C(C)(C)C)O[C@@H]2C", "inhibition": "7.24%"},
      {"smiles": "CN(C)CCNC(=O)c1ccc(Cl)c2cc3ccccc3nc12", "inhibition": "39.7% (active)"},
      {"smiles": "CCOC(=O)C1C(=O)OC2(CCCC2)C1C(=O)OCC", "note": "(stereo not given)", "inhibition": "1.98%"},
      {"smiles": "Cc1ccc(-c2ccnc3nc(Sc4ncc(C(F)(F)F)cc4Cl)nn23)cc1", "inhibition": "8.79%"},
      {"smiles": "COC(=O)c1ccc2nc(-c3cccc(Br)c3)c(Cc3ccc(OC)cc3C)n2c1", "inhibition": "12.2%"}
    ]}
  ]
}
